# Assay results from PubChem BioAssay (Tox21).
# Results filed as inconclusive are left out. A number with no mark means an inactive call. The call rests on the fitted dose curve; in most records, active means well fitted cell-killing curve with a large enough effect in the repeat runs; inconclusive means weak or mixed curves; inactive means flat fitted curve, though single readings scatter.
# Assay: qHTS RealTime-Glo MT Cell Viability Assay in HepG2 cells - 16 hour (AID 1224885); further: nearly all actives have a fitted effect of over 50% in size
# Conditions: RealTime-Glo luminescence; series mostly up to 76.8 µM; activity change, negative = cytotoxic: at the top concentration
# Excerpt: U.S. Tox21 Program National Center for Advancing Translational Sciences [NCATS] NIH Chemical Genomics Center [NCGC] U.S. Environmental Protection Agency [EPA] National Institutes of Environmental Health Sciences [NIEHS] National Toxicology Program [NTP] U.S. Food and Drug Administration [FDA] Tox21 Assay Overview: Measure of cell viability is critical in the cell-base assay. Analysis of cell viability is necessary for the characterization of cell responses to cytotoxic drugs and environmental stress. A RealTime-Glo MT Cell Viability Assay to monitor cell viability in real time of continues cell culture during 40 hours of compound treatment was used to screen Tox21 10K library compounds in HepG2 cells. The RealTime-Glo MT Cell Viability Assay is a nonlytic, homogeneous, bioluminescent method to measure cell viability in real time using a simple, plate-based method. The assay involves adding NanoLuc luciferase and a cell-permeant prosubstrate to cells in culture. Viable cells reduce the proprietary prosubstrate to generate a substrate for NanoLuc luciferase. This substrate diffuses from cells into the surrounding culture medium, where it is rapidly used by the NanoLuc Enzyme to produce a luminescent signal. The signal correlates with the number of viable cells, making the assay well suited for cytotoxicity studies.
# Tox21 Assay Protocol Summary: The mixture of HepG2 cell suspension and reagents were dispensed at 600cells/6 ul/well in 1536-well tissue culture treated black solid bottom plates using a Multidrop dispenser. After the assay plates were incubated at a 37 C/5% CO2 incubator for 5 hours, 23 nL of compounds dissolved in DMSO, positive and negative controls was transferred to the assay plate by a pintool work station. The plates were incubated at 37 C for 40 hours. The luminescence intensity were measured at 0h, 8h, 16h, 24h, 32h and 40h time points using ViewLux plate reader during compound treatment.
# On the % scale 0 is the no-effect control and ±100 the full control effect.
row,Structure (SMILES),"activity change, negative = cytotoxic"
1,O=C(O)CCNC(=O)c1ccc(N=Nc2ccc(O)c(C(=O)O)c2)cc1,0.588% [at 35.3 µM]
2,CCCC(C)C(=O)O (stereo not given),-0.861%
3,Cc1ccccc1Br,3.99%
4,O=C(O)/C=C/c1ccc(/C=C/C(=O)O)cc1,1.19% [at 35.3 µM]
5,CC(C)CCCCCCN,1.79%
6,Oc1ccc2c(c1)OC[C@@H](N1CCC(O)(c3ccc(F)cc3)CC1)[C@H]2O,-3.43% [at 35.3 µM]
7,CCCOc1ccccc1-c1nc2n[nH]nc2c(=O)[nH]1,-2.51% [at 35.3 µM]
8,NC1CCN(c2cccc(Cl)n2)CC1,0.796% [at 35.3 µM]
9,NS(=O)(=O)c1cc(C2(O)NC(=O)c3ccccc32)ccc1Cl (stereo not given),0.0528% [at 35.3 µM]
10,CC(=O)OC(C)(C)C,1.84%
11,CC(C)=CC(=O)O,0.472%
12,C#CC(O)CCCCC (stereo not given),4.78%
13,CC(C)c1cccc(C(C)C)c1N,-12.2%
14,C[C@H](O)C(=O)Nc1c(I)c(C(=O)NC(CO)CO)c(I)c(C(=O)NC(CO)CO)c1I,2.37% [at 35.3 µM]
15,CCCCCCCCN(C)CCCCCCCC,-5.85%
16,COCCOC(=O)CC#N,2.19%
17,Nc1nc2c(ncn2CCC(CO)CO)c(=O)[nH]1,0.901% [at 35.3 µM]
18,C=C(C)[C@H]1CC=C(C)CC1,-1.56%
19,COC(=O)CCCC(=O)O,0.0491%
20,CCCCOCC(C)OCC(C)O (stereo not given),0.276%

row,Structure (SMILES),"activity change, negative = cytotoxic"
1,CC(C)c1ccc2oc3nc(N)c(C(=O)O)cc3c(=O)c2c1,2.4% [at 35.3 µM]
2,CCOC(=O)[C@H](CCc1ccccc1)N[C@@H](C)C(=O)N1CCC[C@H]1C(=O)O,1.9% [at 35.3 µM]
3,C[N+](C)(C)CC[N+]1(C)Cc2c(Cl)c(Cl)c(Cl)c(Cl)c2C1,0.496% [at 35.3 µM]
4,Cn1cnc2c(=O)[nH]c(N)nc21,2.03%
5,NCCNC(=O)c1ccc(Cl)cn1,0.625% [at 35.3 µM]
6,CCn1c(=O)c2c(nc(/C=C/c3ccc(OC)c(OC)c3)n2C)n(CC)c1=O,-23.3% [at 35.3 µM]
7,CC(C)CCCC(C)CCCC(C)CCCCC(C)CCCC(C)CCCC(C)C (stereo not given),1.16% [at 35.3 µM]
8,COc1ccc2cc(C=O)ccc2c1,1.43% [at 35.3 µM]
9,Nc1cc(N)cc(C(=O)O)c1,2.56%
10,NC(N)=NS(=O)(=O)c1ccc(N)cc1,-0.754% [at 35.3 µM]
11,OCc1ccccn1,-0.0799% [at 35.3 µM]
12,NS(=O)(=O)c1cc2c(cc1C(F)(F)F)NC(Cc1ccccc1)NS2(=O)=O (stereo not given),1.2% [at 35.3 µM]
13,COC(=O)CCCCCCCCC(=O)OC,1.23%
14,N[C@@H](CS)C(=O)O,-0.128%
15,CC(=O)c1ccc(C)cc1,-0.104%
16,COc1nc(C)nc(N)n1,1.06%
17,CC/C=C\C#N,4.67%
18,CO[Si](OC)(OC)OC,2.75%
19,C=C(C)C(=O)NCCCN(C)C,0.573%
20,C=C(C)C(=O)OCCCCCCCCCCCCCCCCCC,0.444% [at 15.8 µM]
